Laboratory results published in PubChem BioAssay (NCATS).
“And” between values parts separate entries of the source, which are not always exact repeats. Equal entries are not always repeated. Inconclusive results are not listed. The source made the active and inactive calls. Calls come from the whole dose curve; as a rule, active = well fitted cell-killing curve with a large enough effect; inconclusive = small, poorly fitted or top-dose-only effect, or effect the other way; inactive = no such curve, though single readings can be large or run the other way.

test: Viability qHTS for spleen associated tyrosine kinase inhibitor (SYKi) naive MV4-11 cells (AID 1963823); conditions: MV4-11 AML viability, CellTiter-Glo luminescence, 72 h; series mostly up to 45 µM; note: nearly all actives have a fitted effect of over 40% in size
Summary of the method: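 SYK inhibitor-naive MV4-11 cells, 500 per well, exposed to compounds for 72 hr at 37 C, 5% CO2. Viability read as CellTiter-Glo luminescence after 10 min at room temperature.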
Potency is the fitted concentration of half-maximal effect.

SMILES | Potency
CN1CCN(C(=O)c2ccc(-c3ccc4c(C=O)c(O)ccc4c3)s2)CC1 | 16600 nM (active)
O=C(O)Cc1ccccc1Oc1ccc(Cl)cc1Cl | inactive
C[C@H](NC(=O)CCC(F)(F)F)C(=O)N[C@@H]1C(=O)N(CCO)c2ncccc2-c2ccccc21 | inactive
O=C1NC(=O)[C@@H](c2c[nH]c3ccccc23)[C@H]1c1cn2c3c(cccc13)CCC2 | 833 nM (active)
O=C(O)c1cc(O)c(O)c(O)c1 | inactive
O=C(CO)[C@@H](O)[C@H](O)[C@@H](O)CO | inactive
O=[N+]([O-])c1ccc(O)c2ncccc12 | 2.99 µM (active) and 4.68 µM (active)
Cc1cc(I)ccc1Nc1c(C(=O)NOCC2CC2)cc(F)c(F)c1F | 2310 nM (active)
C[C@H]1O[C@H](O[C@H]2[C@H](O)[C@@H](O)[C@@H](O[C@H]3[C@H](O)[C@@H](O)C(O)O[C@@H]3CO)O[C@@H]2CO)[C@H](O)[C@@H](O)[C@@H]1N[C@H]1C=C(CO)[C@@H](O)[C@H](O)[C@H]1O (stereo not given in full) | inactive
CCCCc1ncc(/C=C(\Cc2cccs2)C(=O)O)n1Cc1ccc(C(=O)O)cc1 | inactive
CN1CC(=O)N2[C@H](c3ccc4c(c3)OCO4)c3[nH]c4ccccc4c3C[C@@H]2C1=O | inactive
c1ccc(-c2ccc(CNc3nc(-c4ccccn4)nnc3-c3ccccc3)cc2)cc1 | 920 nM (active)
C[C@H]1[C@H](O)O[C@@H]2O[C@@]3(C)CC[C@H]4[C@H](C)CC[C@@H]1[C@@]24OO3 | 731 nM (active)
CC1=NN(c2ccc(C(=O)O)cc2)C(=O)/C1=C/c1ccc(-c2cc(C)c(C)cc2[N+](=O)[O-])o1 | 16600 nM (active)
CC(=NNC(=O)c1cccc(S(=O)(=O)N2CCOCC2)c1)c1cc(Cl)ccc1O | 742 nM (active)
CCCc1ccc(OCC(=O)N2CCN(C(=O)COc3ccc(CCC)cc3OC)CC2)c(OC)c1 | inactive
CC(=O)NC(CS)C(=O)O (stereo not given) | inactive
C[N+]1(CC2COC(c3ccccc3)(C3CCCCC3)O2)CCCCC1 (stereo not given) | 13300 nM (active)
Cc1[nH]c2ccc(F)cc2c1-c1nc2c3cccnc3c3ncccc3c2[nH]1 | 231 nM (active)
CCOCCOC(=O)/C=C/c1ccc(OC)cc1 | inactive

SMILES | Potency
Cc1c(O)cccc1C(=O)NC(CSc1ccccc1)C(O)CN1CC2CCCCC2CC1C(=O)NC(C)(C)C (stereo not given) | 16600 nM (active)
COc1ccc(C2C(=O)c3ccccc3C2=O)cc1 | inactive
C[C@@H](C(=O)Nc1ccc(Cl)cc1)C1CCC(c2ccnc3ccc(F)cc23)CC1 (stereo not given in full) | 18600 nM (active)
COc1cc(C=C2CCC/C(=C\c3ccc(O)c(OC)c3)C2=O)ccc1O | 3760 nM (active)
C[C@H]1CN(C[C@H](Cc2ccccc2)C(=O)NCC(=O)O)CC[C@@]1(C)c1cccc(O)c1 | inactive
NC(=O)NNc1ccccc1 | inactive
CN[C@H](CC(C)C)C(=O)N[C@H]1C(=O)N[C@@H](CC(N)=O)C(=O)N[C@H]2C(=O)N[C@H]3C(=O)N[C@H](C(=O)N[C@H](C(=O)O)c4cc(O)cc(O)c4-c4cc3ccc4O)[C@H](O)c3ccc(c(Cl)c3)Oc3cc2cc(c3O[C@@H]2O[C@H](CO)[C@@H](O)[C@H](O)[C@H]2O[C@H]2C[C@](C)(N)[C@H](O)[C@H](C)O2)Oc2ccc(cc2Cl)[C@H]1O | inactive
O=C(/C=C/c1ccc(CN(CCO)CCc2c[nH]c3ccccc23)cc1)NO | 74.2 nM (active)
COc1cccc2c1C(=O)c1c(O)c3c(c(O)c1C2=O)C[C@@](O)(C(=O)CO)C[C@@H]3O[C@H]1C[C@H](N)[C@H](O[C@@H]2CCCCO2)[C@H](C)O1 | 750 nM (active)
CN1CCN(C2CCC(n3cc(-c4ccc(Oc5ccccc5)cc4)c4c(N)ncnc43)CC2)CC1 (stereo not given) | 23.1 nM (active)
CN(Cc1ccc(/C=C/C(=O)NO)cc1)CC12CC3CC(CC(C3)C1)C2 | 296 nM (active)
COc1cc(OC)c(/C=C/S(=O)(=O)Cc2ccc(OC)c(OP(=O)(O)O)c2)c(OC)c1 | 11.8 nM (active)
CO[C@@]1(NC(=O)C(C(=O)O)c2ccc(O)cc2)C(=O)N2C(C(=O)O)=C(CSc3nnnn3C)CO[C@@H]21 (stereo not given in full) | inactive
C[C@@H](Nc1ncnc2[nH]c(-c3ccc(O)cc3)cc12)c1ccccc1 | 4.11 µM (active) and 7.42 µM (active)
C/C=C/c1ccc(O)c(OC)c1 | inactive
CCCCCCCCCCCCCCCC[N+](C)(C)Cc1ccccc1 | 2370 nM (active)
NS(=O)(=O)c1cc2c(cc1C(F)(F)F)NC(Cc1ccccc1)NS2(=O)=O (stereo not given) | inactive
N[C@@H]1CN(c2c(F)cc3c(=O)c(C(=O)O)cn([C@@H]4C[C@@H]4F)c3c2Cl)CC12CC2 | inactive
Cc1ccc(C(=O)C(=O)O)cc1C | inactive
CNCc1ccccc1 | inactive

test: Viability qHTS for spleen associated tyrosine kinase inhibitor (SYKi) drug resistant MV4-11 cells (AID 1963824); conditions: SYKi-resistant MV4-11 viability, CellTiter-Glo, 72 h; series mostly up to 45 µM; note: nearly all actives have a fitted effect of over 35% in size
Summary of the method: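 CellTiter-Glo luminescence, read 10 min after reagent addition, reports viability after a 72 hr compound exposure. Cells are an MV4-11 line made resistant to SYK inhibition, seeded at 500 per well onto compound-containing plates.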

SMILES | Potency
CN1CCN(C(=O)c2ccc(-c3ccc4c(C=O)c(O)ccc4c3)s2)CC1 | 14.8 µM (active)
O=C(O)Cc1ccccc1Oc1ccc(Cl)cc1Cl | inactive
C[C@H](NC(=O)CCC(F)(F)F)C(=O)N[C@@H]1C(=O)N(CCO)c2ncccc2-c2ccccc21 | inactive
O=C1NC(=O)[C@@H](c2c[nH]c3ccccc23)[C@H]1c1cn2c3c(cccc13)CCC2 | 0.742 µM (active)
O=C(O)c1cc(O)c(O)c(O)c1 | 13.3 µM (active)
O=C(CO)[C@@H](O)[C@H](O)[C@@H](O)CO | inactive
O=[N+]([O-])c1ccc(O)c2ncccc12 | 7.5 µM (active) and 4.68 µM (active)
Cc1cc(I)ccc1Nc1c(C(=O)NOCC2CC2)cc(F)c(F)c1F | 2.59 µM (active)
C[C@H]1O[C@H](O[C@H]2[C@H](O)[C@@H](O)[C@@H](O[C@H]3[C@H](O)[C@@H](O)C(O)O[C@@H]3CO)O[C@@H]2CO)[C@H](O)[C@@H](O)[C@@H]1N[C@H]1C=C(CO)[C@@H](O)[C@H](O)[C@H]1O (stereo not given in full) | inactive
CCCCc1ncc(/C=C(\Cc2cccs2)C(=O)O)n1Cc1ccc(C(=O)O)cc1 | inactive
CN1CC(=O)N2[C@H](c3ccc4c(c3)OCO4)c3[nH]c4ccccc4c3C[C@@H]2C1=O | inactive
c1ccc(-c2ccc(CNc3nc(-c4ccccn4)nnc3-c3ccccc3)cc2)cc1 | 1.03 µM (active)
C[C@H]1[C@H](O)O[C@@H]2O[C@@]3(C)CC[C@H]4[C@H](C)CC[C@@H]1[C@@]24OO3 | 0.731 µM (active)
CC1=NN(c2ccc(C(=O)O)cc2)C(=O)/C1=C/c1ccc(-c2cc(C)c(C)cc2[N+](=O)[O-])o1 | 18.6 µM (active)
CC(=NNC(=O)c1cccc(S(=O)(=O)N2CCOCC2)c1)c1cc(Cl)ccc1O | 0.742 µM (active)
CCCc1ccc(OCC(=O)N2CCN(C(=O)COc3ccc(CCC)cc3OC)CC2)c(OC)c1 | inactive
CC(=O)NC(CS)C(=O)O (stereo not given) | inactive
C[N+]1(CC2COC(c3ccccc3)(C3CCCCC3)O2)CCCCC1 (stereo not given) | 11.9 µM (active)
Cc1[nH]c2ccc(F)cc2c1-c1nc2c3cccnc3c3ncccc3c2[nH]1 | 0.184 µM (active)
CCOCCOC(=O)/C=C/c1ccc(OC)cc1 | inactive

SMILES | Potency
Cc1c(O)cccc1C(=O)NC(CSc1ccccc1)C(O)CN1CC2CCCCC2CC1C(=O)NC(C)(C)C (stereo not given) | 11.8 µM (active)
COc1ccc(C2C(=O)c3ccccc3C2=O)cc1 | inactive
C[C@@H](C(=O)Nc1ccc(Cl)cc1)C1CCC(c2ccnc3ccc(F)cc23)CC1 (stereo not given in full) | 14.8 µM (active)
COc1cc(C=C2CCC/C(=C\c3ccc(O)c(OC)c3)C2=O)ccc1O | 3.35 µM (active)
C[C@H]1CN(C[C@H](Cc2ccccc2)C(=O)NCC(=O)O)CC[C@@]1(C)c1cccc(O)c1 | inactive
NC(=O)NNc1ccccc1 | inactive
CN[C@H](CC(C)C)C(=O)N[C@H]1C(=O)N[C@@H](CC(N)=O)C(=O)N[C@H]2C(=O)N[C@H]3C(=O)N[C@H](C(=O)N[C@H](C(=O)O)c4cc(O)cc(O)c4-c4cc3ccc4O)[C@H](O)c3ccc(c(Cl)c3)Oc3cc2cc(c3O[C@@H]2O[C@H](CO)[C@@H](O)[C@H](O)[C@H]2O[C@H]2C[C@](C)(N)[C@H](O)[C@H](C)O2)Oc2ccc(cc2Cl)[C@H]1O | inactive
O=C(/C=C/c1ccc(CN(CCO)CCc2c[nH]c3ccccc23)cc1)NO | 0.059 µM (active)
COc1cccc2c1C(=O)c1c(O)c3c(c(O)c1C2=O)C[C@@](O)(C(=O)CO)C[C@@H]3O[C@H]1C[C@H](N)[C@H](O[C@@H]2CCCCO2)[C@H](C)O1 | 3.35 µM (active)
CN1CCN(C2CCC(n3cc(-c4ccc(Oc5ccccc5)cc4)c4c(N)ncnc43)CC2)CC1 (stereo not given) | 58 nM (active) and 74.2 nM (active)
CN(Cc1ccc(/C=C/C(=O)NO)cc1)CC12CC3CC(CC(C3)C1)C2 | 0.235 µM (active)
COc1cc(OC)c(/C=C/S(=O)(=O)Cc2ccc(OC)c(OP(=O)(O)O)c2)c(OC)c1 | 0.0148 µM (active)
CO[C@@]1(NC(=O)C(C(=O)O)c2ccc(O)cc2)C(=O)N2C(C(=O)O)=C(CSc3nnnn3C)CO[C@@H]21 (stereo not given in full) | inactive
C[C@@H](Nc1ncnc2[nH]c(-c3ccc(O)cc3)cc12)c1ccccc1 | 5.17 µM (active) and 10.5 µM (active)
C/C=C/c1ccc(O)c(OC)c1 | inactive
CCCCCCCCCCCCCCCC[N+](C)(C)Cc1ccccc1 | 1.88 µM (active)
NS(=O)(=O)c1cc2c(cc1C(F)(F)F)NC(Cc1ccccc1)NS2(=O)=O (stereo not given) | inactive
N[C@@H]1CN(c2c(F)cc3c(=O)c(C(=O)O)cn([C@@H]4C[C@@H]4F)c3c2Cl)CC12CC2 | inactive
Cc1ccc(C(=O)C(=O)O)cc1C | inactive
CNCc1ccccc1 | inactive
